Source: PubChem
Only some compounds are listed: those with a hit (about 1.2% of all), similar ones and a draw of the others.
ERG-DNA inh – ERG Ets/DNA interaction inhibition; P11308; fluorescence polarization, His-ERG Ets domain / labelled DNA; Potency, µM (titrated, usually from 76.9 µM), without a hit: top-dose FP activity, negative = inhibition, most hits filed as inhibitors; 370,000 compounds, 0.028% hits; active = well fitted inhibition curve with a large enough effect in the polarisation, with a control signal flat; inconclusive = small, poorly fitted or top-dose-only effect, or effect the other way, or a change in a side signal; inactive = no such curve, though single readings can be large or run the other way; the % refers to the polarisation;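 also: polarization taken with two DNA probes labelled with fluorescein and Texas red; % of control where 0% means no effect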
Target sequence (P11308 whole entry, looked up, the tested form may be a part): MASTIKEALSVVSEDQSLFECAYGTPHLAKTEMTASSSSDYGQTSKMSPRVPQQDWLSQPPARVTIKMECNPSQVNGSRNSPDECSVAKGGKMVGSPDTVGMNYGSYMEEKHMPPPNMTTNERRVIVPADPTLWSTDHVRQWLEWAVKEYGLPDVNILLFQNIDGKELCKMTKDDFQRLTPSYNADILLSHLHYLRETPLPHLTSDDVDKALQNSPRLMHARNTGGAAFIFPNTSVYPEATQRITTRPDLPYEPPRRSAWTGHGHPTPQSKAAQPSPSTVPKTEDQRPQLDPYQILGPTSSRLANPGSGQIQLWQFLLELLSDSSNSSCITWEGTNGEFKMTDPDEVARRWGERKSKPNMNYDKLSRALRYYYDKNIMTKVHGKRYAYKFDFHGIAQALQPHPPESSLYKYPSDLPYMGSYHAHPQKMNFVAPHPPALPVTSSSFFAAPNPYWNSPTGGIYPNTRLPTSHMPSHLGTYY
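His-tagged ERG Ets domain (1 uM in the protein solution; 300mM KCl, 50mM Tris-HCl, 1mM EDTA, 1mM DTT, pH 7.5) received compound, then a probe mix of 5 nM fluorescein-DNA and 100nM Texas-615-DNA. Fluorescence polarization was read for both dyes.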
BRCA1 expr up – activators of BRCA1 expression. MCF7-BRCA1-FFLuc reporter, luminescence, 48 h; response scale: scaled: vehicle 0%, 10 µM genistein 100%. Potency, µM (series often up to 46.1 µM), for the others: top-dose activation, usual class: activators. 380,000 compounds, 1.1% hits; also: nearly all actives have a fitted effect of over 80% in size
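Reporter cells (MCF7, BRCA1 promoter-firefly luciferase) received library compounds across a concentration series for 48 h. End-point luminescence was measured and concentration-effect curves derived after normalization.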
B2AR arrestin – agonists driving beta-arrestin recruitment to human beta2-adrenergic receptor. beta-arrestin recruitment to beta2AR, cell-based reporter. Potency, µM (series often up to 46.1 µM), for the others: at the top dose activation, actives largely listed as activators. 330,000 compounds, 0.02% hits. AID 492947;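 also: 0% = DMSO controls and full agonism = EC100 isoproterenol or metaproterenol; nearly all actives have a fitted effect of over 65% in size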
Mito fusion yeast – blocks mitochondrial division or promotes mitochondrial fusion; S. cerevisiae fusion-defective mutant growth rescue, CellTiterGlo 48 h; Potency, µM (doses to about 46.1 µM), for the others: top-dose growth rescue (activation), hits mostly activators; 320,000 compounds, 0.23% hits; AID 485298; also: % of control where 0% means no effect; nearly all actives have a fitted effect of over 45% in size
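Read-out: ATP-based luminescence (CellTiterGlo, 10 min ambient) reporting growth of fusion-defective ts yeast after 48 hours at 37C on glycerol/ethanol YPEG medium in the presence of compound.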
The depositor's hits bear a star; ? = inconclusive; · = not tested or not shown; ! = a repeat was not active. Unless noted, calls follow the shape of the dose curve; as a rule, active = well fitted curve in the direction sought with a large enough effect; inconclusive = small, poorly fitted or top-dose-only effect, or another doubt; inactive = no such curve, though single readings can be large; an effect the other way counts as inactive or inconclusive. Potency is read from the fitted curve at half-maximal effect.

SMILES | ERG-DNA inh | BRCA1 expr up | B2AR arrestin | Mito fusion yeast
O=C(Nc1ccc2c(c1)Cc1ccccc1-2)c1cccnc1 | -4% | 2.8µM* | -1% | 5%
CCCCOC(=O)c1ccc(NC(=O)c2cnccn2)cc1 | -5% | -6% | 0% | 13%
COc1ccc(OC)c(-c2csc(NC(=O)COC(=O)C3(C)CC3(Cl)Cl)n2)c1 (stereo not drawn) | 2% | -25% | -1% | 16µM*
COC(=O)C(Cc1ccc(OC(=O)c2ccccc2Cl)cc1)N1Cc2ccccc2C1=O (stereo not drawn) | 3% | 6.3µM* | 3% | 3%
O=C1C(SCCO)=C(SCCO)C(=O)c2ccccc21 | 13µM* | -79% | -2% | ?
COc1cccc(-n2cc(C(=O)Nc3cc(C)c(Cl)cc3OC)c3ccccc3c2=O)c1 | 0% | · | · | ·
Nc1ccccc1C#Cc1ccccc1 | -1% | 11µM* | 0% | 1%
CCOC(=O)c1ccc(NC(=O)C(=O)NCc2ccccn2)cc1 | -7% | -4% | 0% | -3%
CN1CCC[C@H]1CCNc1ccc2c(=O)c3ccccc3n(C)c2c1 | -4% | ? | · | ·
COc1ccc(NC(=O)Nc2nnc(C(C)C)s2)cc1 | 0% | 10µM* | 0% | -5%
CC#CCCCC(=O)Nc1ccccc1C(=O)O | 0% | 11µM* | 0% | -2%
CCCNC(=O)c1cc(Cl)c(NC(=O)C2=CSCCO2)cc1OC | 10% | 7.9µM* | 1% | 3%
CCc1nnc2c3ccccc3nc(Nc3ccc(F)c(Cl)c3)n12 | -3% | · | · | ·
Cc1nc(N)nc(N/N=C/c2ccccc2)n1 | 4% | 32% | 0% | 0%
Cc1ccccc1CS(=O)(=O)Cc1ccc(C(=O)NCc2ccc(F)cc2)o1 | 0% | -4% | · | ·
O=c1[nH]c(SCc2ccc(Cl)cc2)nc2ccsc12 | 11% | 4.5µM* | 0% | -7%
Clc1ccc(OCc2nnc(-c3ccccc3Br)o2)c(Cl)c1 | 7% | 3.2µM* | 4% | -1%
COC(=O)c1cc2c(=O)c3ccccc3oc2nc1C | -7% | 71% | -1% | -3%
Cc1ccc(C(=O)c2cn(CC(=O)Nc3ccc(C)cc3Cl)c3nc(C)ccc3c2=O)cc1 | 4% | · | · | ·
Cc1ccccc1NC(=O)c1c(C)oc2ccc(O)c(CN3CCCC3)c12 | -2% | · | · | ·
O=C(Nc1ccc(Cl)cc1)OCc1ccccn1 | 1% | 3.5µM* | 0% | -1%
CCC(=O)Nc1ccc(NC(=O)c2ccco2)c(OC)c1 | -5% | 86% | 0% | 3%
CCc1ccccc1S(=O)(=O)Cc1ccc(C(=O)NCCc2ccc(Cl)cc2)o1 | 5% | · | · | ·
Cc1ccc(SCC(=O)Nc2ccc(-c3nc4ccccc4[nH]3)cc2)cc1 | -5% | 3.5µM* | 0% | -6%
COc1ccc(Nc2cc(C(=O)NCCCN(C)Cc3ccccc3)c3ccccc3n2)cc1OC | -9% | · | · | ·
SMILES | ERG-DNA inh | BRCA1 expr up | B2AR arrestin | Mito fusion yeast
Brc1ccc2[nH]c3c(c2c1)CCC3 | 8% | -34% | -1% | -2%
Fc1cc(F)c2nc(N3CCCCC3)sc2c1 | -8% | 13µM* | -1% | 0%
CN1CCN(c2ccc(NC(=O)c3ccc4ccccc4c3)cc2)CC1 | -3% | 0% | 1% | 4%
O=C(Cn1c(=O)n(-c2ccccc2Cl)c(=O)c2sc3ccccc3c21)N1CCCC1 | -11% | 11% | · | ·
O=S(=O)(NCCc1nnc2ccc(SCc3ccccc3Cl)nn12)c1ccccc1 | -1% | · | · | ·
O=C1CCN(Cc2ccccc2)CCN1CCSc1ccccc1 | 2% | 8.9µM* | -1% | -1%
Cc1cc(C)nc(SC2c3cccc4cccc(c34)C2NS(=O)(=O)c2ccccc2)n1 (stereo not drawn) | 2% | -59% | 0% | 20µM*
Cc1ccc(-c2noc(COc3ccccc3C)n2)cc1 | 4% | ? | -1% | -7%
Cc1nc2ccccc2nc1N/N=C/c1ccc(O)cc1 | 7% | 7.9µM* | 0% | 1%
O=C(c1ccc(Br)cc1)c1coc2ccc(O)cc12 | 2% | 11µM* | · | ·
COc1cc(OC)cc(C(=O)NCCc2csc(-c3cccc(C)c3)n2)c1 | -4% | · | · | ·
c1ccc(SCc2nc(-c3ccccn3)no2)cc1 | -6% | 7.1µM* | 0% | 1%
CSc1ccc(-c2nnn(Cc3ccccn3)n2)cc1 | 3% | 8.9µM* | 0% | 0%
CC(=O)OC1(C(C)=O)CCC2C3CC(C(F)(F)F)C4=CC(=O)CCC4(C)C3CCC21C (stereo not drawn) | -3% | -74% | · | ·
